Test results: PubChem BioAssay (NCATS)
Unmarked numbers belong to inactive results. Inconclusive results are not listed. A call without a number means that no potency is given here. Activity calls are given as the source filed them. The call rests on the fitted dose curve; in most records, active means well fitted curve in the direction sought with a large enough effect; inconclusive means small, poorly fitted or top-dose-only effect, or another doubt; inactive means no such curve, though single readings can be large; an effect the other way counts as inactive or inconclusive.

What was measured:
[1] = HepG2 viability counterscreen (readout 2: ATP content) against the NCATS DSHEA and TCM libraries (AID 1794840);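 further: HepG2 cells exposed to substances for about 24 h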
Summary of the method: (§1)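 After HepG2 cells attach for ~4 h, substances are added and incubated ~24 h at 37C, 5% CO2. GF-AFC fluorescence then CellTiter-Glo luminescence give protease and ATP readouts.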

[2] = HepG2 viability counterscreen (readout 1: protease activity) against the NCATS DSHEA and TCM libraries (AID 1794841);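 further: cells exposed to compounds for about 24 h before the protease read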
Summary of the method: as §1

[3] = target: Glutathione peroxidase 1 (Homo sapiens) (UniProt P07203); assay: Primary qHTS Assay for Inhibitors of Recombinant Selenoprotein Glutathione Peroxidase 1 (GPX1) (AID 1845191); further: nearly all actives have a fitted effect of over 65% in size
Sequence of Glutathione peroxidase 1 (Homo sapiens) (P07203 whole entry, looked up): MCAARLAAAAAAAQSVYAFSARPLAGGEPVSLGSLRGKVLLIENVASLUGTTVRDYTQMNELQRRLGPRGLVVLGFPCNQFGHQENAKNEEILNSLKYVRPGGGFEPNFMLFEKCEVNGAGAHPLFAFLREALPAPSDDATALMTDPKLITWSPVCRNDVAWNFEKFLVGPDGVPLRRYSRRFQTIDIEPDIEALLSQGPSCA
Summary of the method: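 Recombinant GPX1 (10 nM final) was preincubated with compound for 30 min at room temperature, then reacted with 1 mM GSH, 0.5 mM CHP, 0.5 mM NADPH and 100 nM glutathione reductase; NADPH fluorescence (340/450 nm) was read at 0 and 15 min.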

[4] = target: Phospholipid hydroperoxide glutathione peroxidase GPX4 (Homo sapiens) (UniProt P36969); assay: Primary qHTS Assay for Inhibitors of Recombinant Selenoprotein Glutathione Peroxidase 4 (GPX4) (AID 1845192); further: nearly all actives have a fitted effect of over 65% in size; further: potency means the concentration at half of the fitted maximal effect
Sequence of Phospholipid hydroperoxide glutathione peroxidase GPX4 (Homo sapiens) (P36969 whole entry, looked up): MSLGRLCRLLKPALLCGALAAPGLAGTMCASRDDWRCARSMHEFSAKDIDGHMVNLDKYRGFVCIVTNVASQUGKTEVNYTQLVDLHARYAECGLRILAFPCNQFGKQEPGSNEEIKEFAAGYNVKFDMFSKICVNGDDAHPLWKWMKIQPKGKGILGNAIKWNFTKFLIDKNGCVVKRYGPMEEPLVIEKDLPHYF
Summary of the method: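 GR-coupled readout: 100 nM GR, 1 mM GSH, 0.5 mM NADPH; NADPH fluorescence (ex 340/em 450 nm) read at t=0 and after 15 min RT. GPX4 200 nM, preincubated 30 min with compound; substrate 0.5 mM CHP.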

[5] = target: Cytochrome P450 2D6 (Homo sapiens) (UniProt P10635); assay: qHTS for inhibitors of CYP2D6 against the NCATS DSHEA and TCM libraries (AID 1919972)
Sequence of Cytochrome P450 2D6 (Homo sapiens) (P10635 whole entry, looked up): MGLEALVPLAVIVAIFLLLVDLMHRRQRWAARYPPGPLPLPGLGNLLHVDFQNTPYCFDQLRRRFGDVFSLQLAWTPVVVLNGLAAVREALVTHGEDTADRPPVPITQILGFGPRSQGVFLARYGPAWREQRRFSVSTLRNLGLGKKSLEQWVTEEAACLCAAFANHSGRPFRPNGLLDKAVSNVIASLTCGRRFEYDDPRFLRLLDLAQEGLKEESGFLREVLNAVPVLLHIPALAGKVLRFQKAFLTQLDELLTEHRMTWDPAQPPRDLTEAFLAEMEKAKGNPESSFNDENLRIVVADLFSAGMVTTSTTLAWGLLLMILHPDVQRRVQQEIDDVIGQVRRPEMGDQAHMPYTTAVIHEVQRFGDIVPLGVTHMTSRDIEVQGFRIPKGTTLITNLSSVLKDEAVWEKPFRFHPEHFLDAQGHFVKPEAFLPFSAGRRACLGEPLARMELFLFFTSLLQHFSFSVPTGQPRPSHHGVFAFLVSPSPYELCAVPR
Summary of the method: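 Steps: enzyme plus luciferin substrate dispensed; test substances pinned; 15 min RT; 1x NADPH regenerating solution added, 30–45 min RT protected from light; detection reagent, 30 min RT; luminescence measured. Minus-enzyme wells as background.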

[6] = target: Cytochrome P450 2C9 (Homo sapiens) (UniProt P11712); assay: qHTS for inhibitors of CYP2C9 against the NCATS DSHEA and TCM libraries (AID 1919973); further: potency means the concentration at half of the fitted maximal effect
Sequence of Cytochrome P450 2C9 (Homo sapiens) (P11712 whole entry, looked up): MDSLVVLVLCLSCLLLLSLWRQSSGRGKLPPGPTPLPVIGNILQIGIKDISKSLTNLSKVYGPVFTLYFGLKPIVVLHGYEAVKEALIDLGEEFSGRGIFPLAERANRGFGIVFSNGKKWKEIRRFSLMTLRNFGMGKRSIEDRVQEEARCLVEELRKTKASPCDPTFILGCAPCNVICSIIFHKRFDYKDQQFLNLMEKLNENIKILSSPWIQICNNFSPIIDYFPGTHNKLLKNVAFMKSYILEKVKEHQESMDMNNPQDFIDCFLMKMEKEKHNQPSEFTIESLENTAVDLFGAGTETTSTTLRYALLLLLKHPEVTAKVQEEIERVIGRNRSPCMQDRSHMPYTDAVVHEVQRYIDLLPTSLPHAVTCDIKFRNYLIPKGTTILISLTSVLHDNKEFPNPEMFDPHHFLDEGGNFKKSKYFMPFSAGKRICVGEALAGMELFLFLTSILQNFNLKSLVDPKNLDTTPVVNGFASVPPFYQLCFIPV
Summary of the method: (§2)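 Light output from converted D-luciferin reports remaining CYP activity. Compounds preincubate with enzyme and substrate for 15 min; NADPH regeneration (1x final) runs the reaction for 30-45 min.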

[7] = KB-3-1 P-gp reporter qHTS against the NCATS DSHEA and TCM libraries (AID 1919975)
Summary of the method: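 Cell viability qHTS: 500 KB-3-1 cells/well, substances in titration, ~72 h, 37C; luminescent CellTiter-Glo read.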

[8] = qHTS Counterscreen for compound interference against the NCATS DSHEA and TCM libraries (AID 1919978); conditions: firefly luciferase detection reagent interference, luminescence;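 further: compounds preincubated with 1 µM D-luciferin or buffer before detection reagent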
Summary of the method: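 Interference check: test samples were incubated with D-luciferin (final 1 uM) or buffer only for 15 min, room temperature, in a qHTS titration up to 39.8 uM, then developed with detection reagent and read by luminescence.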

[9] = Dual reporter qHTS for agonist of Pregnane X Receptor (hPXR) against the NCATS DSHEA and TCM libraries: Fluorescence readout (AID 1920058)
Summary of the method: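 Measures viability of the PXR reporter HepG2 line by protease-substrate fluorescence (405/540 nm), taken 1 h after CellTiter-Fluor addition. Substances are tested as concentration series over a ~24 h exposure, with rifampicin as agonist control.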

[10] = target: Nuclear receptor subfamily 1 group I member 2 (Homo sapiens) (UniProt O75469); assay: Dual reporter qHTS for antagonist of Pregnane X Receptor (hPXR) against the NCATS DSHEA and TCM libraries: Luminescence Readout (AID 1920060);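 further: HepG2 cells carrying hPXR luciferase reporter stimulated with rifampicin at 2 µM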
Sequence of Nuclear receptor subfamily 1 group I member 2 (Homo sapiens) (O75469 whole entry, looked up): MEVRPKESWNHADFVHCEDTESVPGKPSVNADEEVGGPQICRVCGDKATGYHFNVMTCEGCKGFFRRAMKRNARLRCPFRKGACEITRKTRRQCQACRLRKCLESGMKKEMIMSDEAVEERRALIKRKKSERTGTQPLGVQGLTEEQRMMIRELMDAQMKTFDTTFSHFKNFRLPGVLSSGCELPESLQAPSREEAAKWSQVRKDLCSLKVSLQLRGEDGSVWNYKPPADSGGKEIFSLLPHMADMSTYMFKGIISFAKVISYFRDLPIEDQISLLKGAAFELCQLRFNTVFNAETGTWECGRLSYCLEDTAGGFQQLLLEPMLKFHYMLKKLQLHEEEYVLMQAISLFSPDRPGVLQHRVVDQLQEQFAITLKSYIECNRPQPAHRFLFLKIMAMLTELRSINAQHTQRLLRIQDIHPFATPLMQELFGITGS
Summary of the method: (§3)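 hPXR-Luc HepG2 cells exposed 24 h at 37 C to compounds with 2 uM rifampicin in antagonist mode; luciferase luminescence measured by ONE-Glo, with CellTiter-Fluor viability read beforehand.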

[11] = Dual reporter qHTS for antagonist of Pregnane X Receptor (hPXR) against the NCATS DSHEA and TCM libraries: Fluorescence Readout (AID 1920061)
Summary of the method: as §3

[12] = target: Luciferin 4-monooxygenase (Photinus pyralis) (UniProt P08659); assay: Primary firefly luciferase (FLuc) qHTS assay for identification of artifact compounds. (AID 1845220); further: series mostly up to about 54 µM; nearly all actives have a fitted effect of over 60% in size
Summary of the method: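 qHTS, 15 min compound preincubation with substrate (10 uM luciferin, 10 uM ATP) at RT, then 10 nM FLuc; 5 min; luminescence; % inhibition vs no-enzyme/DMSO controls, 4-parameter Hill fit.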

[13] = Primary fluorescence-based thiol-reactive (MSTI) qHTS assay for identification of artifact compounds. (AID 1845221);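 further: series mostly up to about 54 µM; thiol-reactive compounds lower the probe fluorescence signal; nearly all actives have a fitted effect of over 65% in size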
Summary of the method: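 One-hour, room-temperature, dark incubation of compound with 4 uM MSTI in PBS (pH 7.4, 2% DMSO) precedes a fluorescence read at 525 nm excitation, 598 nm emission; Hill-equation fitting yields concentration-response values.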

[14] = tested on: Nanoluciferase (engineered Oplophorus gracilirostris luciferase); assay: Primary Nanoluciferase (NLuc) qHTS assay for identification of artifact compounds. (AID 1845222); further: series mostly up to about 54 µM
Summary of the method: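 Luminescence read-out of secreted NLuc in S16 cell conditioned medium (1:55); compounds tested with 15 min RT preincubation, then Nano-Glo substrate 1:100, 5 min. % inhibition vs no-enzyme and DMSO controls, 4-parameter Hill fit.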

[15] = Primary redox qHTS assay for identification of artifact compounds. (AID 1845223)
Summary of the method: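 Amplex Red (25 uM) and HRP (250 mU/mL) in HBSS, with compounds for 15 min, then 250 uM DTT for 30 min, room temperature, dark. Fluorescence 525/598 nm read; normalized to DMSO and 10 uM DA3003; Hill fit.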

[16] = target: Cytochrome P450 2C19 (Homo sapiens) (UniProt P33261); assay: qHTS for inhibitors of CYP2C19 against the NCATS DSHEA and TCM libraries (AID 1919974);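 further: luminescence from luciferin released by CYP2C19 oxidation of a pro-luciferin substrate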
Sequence of Cytochrome P450 2C19 (Homo sapiens) (P33261 whole entry, looked up): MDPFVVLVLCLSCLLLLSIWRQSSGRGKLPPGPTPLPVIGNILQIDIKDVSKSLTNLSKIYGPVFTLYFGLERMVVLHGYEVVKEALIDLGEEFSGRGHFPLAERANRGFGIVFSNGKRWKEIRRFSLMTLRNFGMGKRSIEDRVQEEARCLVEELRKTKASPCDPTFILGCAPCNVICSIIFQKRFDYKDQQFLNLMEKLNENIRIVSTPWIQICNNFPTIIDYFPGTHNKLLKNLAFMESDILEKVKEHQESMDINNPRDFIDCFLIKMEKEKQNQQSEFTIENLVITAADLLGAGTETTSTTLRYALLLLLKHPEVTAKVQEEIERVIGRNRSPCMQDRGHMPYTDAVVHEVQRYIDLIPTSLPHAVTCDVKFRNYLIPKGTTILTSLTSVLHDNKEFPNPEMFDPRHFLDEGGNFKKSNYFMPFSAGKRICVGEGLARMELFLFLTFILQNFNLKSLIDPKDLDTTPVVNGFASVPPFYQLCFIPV
Summary of the method: as §2

[17] = target: Cytochrome P450 1A2 (Homo sapiens) (UniProt P05177); assay: qHTS for inhibitors of CYPIA2 against the NCATS DSHEA and TCM libraries (AID 1919976);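 further: light from luciferin formed by CYP1A2 from a pro-luciferin substrate; series mostly up to about 37 µM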
Sequence of Cytochrome P450 1A2 (Homo sapiens) (P05177 whole entry, looked up): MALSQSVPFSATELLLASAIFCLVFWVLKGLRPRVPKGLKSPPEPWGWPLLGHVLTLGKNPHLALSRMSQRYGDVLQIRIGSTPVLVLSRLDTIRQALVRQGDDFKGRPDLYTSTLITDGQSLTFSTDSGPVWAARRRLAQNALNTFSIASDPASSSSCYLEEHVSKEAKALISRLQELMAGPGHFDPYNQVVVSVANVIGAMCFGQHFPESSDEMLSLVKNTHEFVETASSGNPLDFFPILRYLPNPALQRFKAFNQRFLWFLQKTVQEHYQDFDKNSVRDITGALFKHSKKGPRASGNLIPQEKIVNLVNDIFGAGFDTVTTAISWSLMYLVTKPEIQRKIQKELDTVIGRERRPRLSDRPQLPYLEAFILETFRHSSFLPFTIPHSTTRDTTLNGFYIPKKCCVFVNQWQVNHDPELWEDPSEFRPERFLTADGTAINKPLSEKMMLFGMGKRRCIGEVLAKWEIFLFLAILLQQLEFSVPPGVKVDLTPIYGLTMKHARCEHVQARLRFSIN
Summary of the method: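 In this quantitative HTS, inhibition of recombinant human CYP1A2 was measured as loss of luciferin-derived luminescence. Turnover ran 30-45 min at RT after NADPH regeneration solution was added.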

[18] = target: Nuclear receptor subfamily 1 group I member 2 (Homo sapiens) (UniProt O75469); assay: Dual reporter qHTS for agonist of Pregnane X Receptor (hPXR) against the NCATS DSHEA and TCM libraries: Luminescence readout (AID 1920059)
Summary of the method: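 hPXR-LucHepG2 cells in phenol red-free DMEM with 5% charcoal-stripped FBS, 2000 cells/well, attached 5 h, then exposed 24 h at 37C to compounds; rifampicin as positive agonist control (2.8 nM–92 uM). Luciferase luminescence read.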

[19] = target: Cytochrome P450 3A4 (Homo sapiens) (UniProt P08684); assay: qHTS for inhibitors of CYP3A4 against the NCATS DSHEA and TCM libraries (AID 1919971);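 further: inhibition lowers luminescence from luciferin made by CYP3A4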
Sequence of Cytochrome P450 3A4 (Homo sapiens) (P08684 whole entry, looked up): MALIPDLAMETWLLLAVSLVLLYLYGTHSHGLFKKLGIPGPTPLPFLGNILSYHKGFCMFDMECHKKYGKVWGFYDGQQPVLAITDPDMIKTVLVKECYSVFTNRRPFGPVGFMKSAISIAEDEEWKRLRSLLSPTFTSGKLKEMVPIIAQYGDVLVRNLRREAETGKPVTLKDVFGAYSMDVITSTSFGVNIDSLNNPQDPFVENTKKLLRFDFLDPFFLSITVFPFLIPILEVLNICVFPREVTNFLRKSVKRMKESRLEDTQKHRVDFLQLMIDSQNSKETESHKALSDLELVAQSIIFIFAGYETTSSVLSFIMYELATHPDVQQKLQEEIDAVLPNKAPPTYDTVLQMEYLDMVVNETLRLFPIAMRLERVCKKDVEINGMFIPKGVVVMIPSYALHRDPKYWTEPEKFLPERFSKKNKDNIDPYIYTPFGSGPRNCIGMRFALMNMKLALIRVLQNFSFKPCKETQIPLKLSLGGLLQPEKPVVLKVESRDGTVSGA
Summary of the method: as §2

CC1=C(/C=C/C(C)=C/C=C/C(C)=C/CO)C(C)(C)CCC1
outcome [1]: inactive
outcome [2]: inactive
Potency [3]: inactive
Potency [4]: 17.8 µM (active)
outcome [5]: inactive
Potency [6]: 14.1 µM (active)
outcome [7]: inactive
max response [8]: 0.358%
outcome [9]: inactive
outcome [10]: inactive
outcome [11]: inactive

CC(=O)OC(C)OC(=O)C(C)c1ccc(-c2ccccc2)c(F)c1 (stereo unspecified)
Potency [3]: inactive
Potency [4]: inactive

CCCCCCCCCCCCCC[n+]1ccc(C)cc1
Potency [3]: inactive
Potency [4]: inactive

O=CCCCC=O
Potency [3]: inactive
Potency [4]: inactive

CC[C@@H](C(=O)O)[C@@H]1O[C@@H]([C@@H](C)[C@H](O)[C@H](C)C(=O)[C@H](CC)[C@H]2O[C@]3(C=C[C@@H](O)[C@]4(CC[C@@](C)([C@H]5CC[C@](O)(CC)[C@H](C)O5)O4)O3)[C@H](C)C[C@@H]2C)[C@@H](C)C[C@@H]1C
Potency [3]: inactive

C[C@H]1[C@H](C)CC[C@]2(C(=O)O)CC[C@]3(C)C(=CC[C@@H]4[C@@]5(C)C[C@@H](O)[C@H](O)[C@@](C)(CO)[C@@H]5CC[C@]43C)[C@H]12
outcome [1]: inactive
outcome [2]: inactive
Potency [3]: inactive
Potency [12]: inactive
Potency [13]: inactive
Potency [14]: inactive
Potency [15]: inactive
outcome [5]: inactive
Potency [6]: inactive
Potency [16]: inactive
outcome [7]: inactive
outcome [17]: inactive
max response [8]: 2.22%
outcome [9]: inactive
outcome [18]: inactive
outcome [10]: inactive
outcome [11]: inactive

CC(=O)Oc1cc(C)c(OC(C)=O)c2ccccc12
Potency [3]: inactive
Potency [4]: inactive

CCCCCCCC(=O)O
outcome [1]: inactive
outcome [2]: inactive
Potency [3]: inactive
outcome [19]: inactive
outcome [5]: inactive
Potency [6]: inactive
Potency [16]: inactive
outcome [7]: inactive
outcome [17]: inactive
max response [8]: 5.32%
outcome [9]: inactive
outcome [18]: inactive
outcome [10]: inactive
outcome [11]: inactive
